The text below walks through data of PubChem BioAssay AID618 (Sanford-Burnham Center for Chemical Genomics, 2007).

The campaign covered roughly 87,000 compounds. About 540 (0.62%) were called active. This is one part of a sample in which actives are shown more often than they occur. How the calls were made is not given here. Measured potencies and affinities stand elsewhere.

This assay can be described thus: MT1-MMP gene expression reporter suppression – cell-based, luciferase reporter, luminescence (AID 618).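 Further: actives suppress MT1-MMP promoter-driven transcription so potencies describe inhibitors.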 To be noted: MT1-MMP promoter luciferase reporter cells.
For `COc1ccc(Cl)cc1NS(=O)(=O)c1ccc(S(=O)(=O)N2CCCC2)cc1`, the result was inactive.

`CCc1ccc(NC(=O)C(=O)NCCN2CCN(C(=O)c3ccco3)CC2)cc1`: the compound was classed as inactive.

Turning to `COc1ccc(C(=O)NC(=O)Nc2cc(C)ccn2)cc1`, the outcome was active.

Consider `C=COCCn1c(=N)n(CCC)c2ccccc21`, for which the call was inactive.

With `COc1ccccc1N1CCN(C(=O)CSc2nc(-c3ccco3)cc(C(F)(F)F)n2)CC1`, the call was inactive.

As for `CC1=C(C(=O)OC(C)C)C(c2cccc(F)c2)N2C(=O)C(C)SC2=N1` (stereo not drawn), the call was inactive.

Regarding `O=C(NNC(=O)c1ccc(SCC2CCCO2)c([N+](=O)[O-])c1)c1ccc(F)cc1` (stereo not drawn), the outcome was inactive.

As to `COc1ccc2nc(NC(=O)C3COc4ccccc4O3)sc2c1` (stereo not drawn), the outcome was inactive.

As to `Cc1cccc(-c2noc(-c3ccc(F)cc3)n2)c1`, the compound was classed as active.

For the compound `CCCCOc1ccc(Br)cc1/C(C)=N/NC1=NCCN1`, the compound was classed as inactive.

Regarding `Cc1onc(-c2ccccc2)c1C(=O)Nc1cc(C(F)(F)F)ccc1N1CCOCC1`, the compound was called active.

With `O=C(Cn1c(NCCO)nc2ccccc21)c1cccs1`, the call was inactive.

`COc1ccc(-c2cc(C(F)(F)F)nc(S(C)(=O)=O)n2)cc1`: the result was inactive.

For `Cc1ccc2oc(Nc3nc(C)cc(C)n3)nc2c1`, the compound was called inactive.

As to `COCC(C)n1c(C)cc(C(=O)COC(=O)c2n[nH]c3ccccc23)c1C` (stereo not drawn), the outcome was inactive.

For the compound `Cn1c(-c2ccc(N)cc2)nc2ccccc21`, the outcome was inactive.

For the compound `NC(=O)c1c(NC(=O)c2ccco2)sc2c1CCC2`, the outcome was inactive.

Regarding `COc1ccc(C(CNC(=O)c2ccc(-n3cnnn3)cc2)N2CCOCC2)cc1` (stereo not drawn), the compound was classed as inactive.

For `CCn1cc(Br)c(C(=O)Nc2cccc(SC)c2)n1`, the compound was classed as inactive.

For the compound `Cc1ccc(-n2nc(-c3ccc(N)cc3)cc2N)cc1`, the result was inactive.

As for `O=C(O)c1cccc(-c2nnn(Cc3ccccc3)n2)c1`, the result was inactive.

With `Cc1cc(C)n(Cc2ccccc2F)c(=O)c1C#N`, the compound was classed as inactive.

Turning to `COc1ccccc1NC(=O)N1CCN(c2ccc3nncn3n2)CC1`, the result was inactive.

With `Cc1ccc(NC(=O)CS(=O)CC(=O)N(c2ccc(C)cc2)C(C)C(=O)NC2CCCCC2)cc1` (stereo not drawn), the call was inactive.

Turning to `N#CC1=C(N)Oc2cc(O)ccc2C1c1ccccc1` (stereo not drawn), the call was inactive.

`CNC(=O)Nc1ccccc1F`: the compound was classed as inactive.

With `CN(C1=NC(=O)C(CC(=O)Nc2ccc(Br)cc2)S1)c1ccc(O)cc1` (stereo not drawn), the outcome was inactive.

For the compound `c1c2c(cc3sc(N4CCCCC4)nc13)OCO2`, the call was active.

For `CCCC1=NCCn2cccc21`, the call was inactive.

As to `CSCC[C@H](NC(=O)CCn1nnc2ccccc2c1=O)C(=O)O`, the compound was classed as inactive.

Take `CCOc1ccc(S(=O)(=O)NCCC2=CCCCC2)c2ccccc12`: the compound was classed as inactive.

With `c1ccc(-c2cn3c4c(sc3n2)CCCC4)cc1`, the outcome was active.

Turning to `Cc1ccc(C2CC(c3ccco3)n3nc(N)nc3N2)cc1` (stereo not drawn), the compound was classed as inactive.

With `COCCn1c(=S)[nH]c2cc(C(=O)NCC3CCCO3)ccc2c1=O` (stereo not drawn), the outcome was inactive.

With `CC(=O)c1c(C)[nH]c(C(=O)Nc2ccc(C)cn2)c1C`, the compound was called active.

Regarding `O=C(CN1CCCCC1)N1c2ccccc2CCc2ccccc21`, the compound was classed as inactive.

In the case of `CC1CCc2nc(NC(=O)CN3CCOCC3)sc2C1` (stereo not drawn), the outcome was inactive.

As to `Cc1nc2ccccc2c(=O)n1C1CCCCCC1`, the outcome was inactive.

Take `O=C(Nc1ccccc1)NC1CC2CCC(C1)N2Cc1nnnn1Cc1ccc2c(c1)OCO2` (stereo not drawn): the compound was classed as inactive.

In the case of `CCC(C)NS(=O)(=O)c1ccc(NC(=O)c2c(-c3ccccc3)noc2C)cc1` (stereo not drawn), the result was inactive.

With `CC1(C)CC(=O)C2=C(C1)OC1=C(C(=O)CC(C)(C)C1)C2c1ccc(O)cc1O`, the call was active.

With `Cc1oc2ccc(O)cc2c1C(=O)OC(C)C`, the result was inactive.

Regarding `COC(=O)C1CCN(C(=O)c2ccc(NC(C)=O)cc2)CC1`, the compound was classed as inactive.

As to `Cc1ccnn1CC(=O)N/N=C/c1ccco1`, the outcome was inactive.

As for `Cc1ccc(-n2ncc3c(NCCCOC(C)C)ncnc32)c(C)c1`, the result was inactive.

Regarding `CCn1cc(C(=O)NCc2ccco2)c(=O)c2cc(S(=O)(=O)N3CC(C)CC(C)C3)ccc21` (stereo not drawn), the outcome was inactive.

Consider `Cc1ccc(NC(=O)CN2CC(C)SC2=NC2CCCCC2)cc1` (stereo not drawn), for which the call was active.

Turning to `Cc1oc2c(c1C(=O)Nc1cccc(C(=O)O)c1)CCCC2`, the compound was called inactive.

For the compound `CC1C(=O)CCN(C(C)(C)C)C1C` (stereo not drawn), the result was inactive.

With `Clc1ccc(-c2nc(-c3ccccn3)no2)cc1Cl`, the result was inactive.

For the compound `O=C1c2ccccc2C(=O)C1c1ccncc1`, the call was inactive.

Consider `O=C1c2ccccc2C(=O)N1CCOCCN1C(=O)c2ccccc2C1=O`, for which the outcome was inactive.

As to `CCN(CC)C(=O)CSc1nnc(-c2ccccn2)n1-c1ccc(C)c(C)c1`, the result was inactive.

`Cc1ccc2[nH]c(C(=O)O)c(-c3ccccc3)c2c1`: the compound was called inactive.

Regarding `COc1ccc2[nH]c3nc(SCc4nnc(-c5ccc(C)cc5)o4)nnc3c2c1`, the compound was classed as inactive.

For `O=C(Nc1cnccn1)c1cccc(C(F)(F)F)c1`, the result was inactive.

`CC(C)N=Cc1c(O)[nH]c2ccccc12`: the call was inactive.

`CC1=CC(=C2C(=O)c3ccccc3C2=O)C=C(C)N1C`: the compound was called inactive.

On to `CCCCc1ccc(-c2nc(N)n[nH]2)cc1`, for which the compound was classed as inactive.

Regarding `O=C(Nc1ccccc1)N1CCc2ccccc21`, the compound was called inactive.

`c1ccc(Sc2ncnc3c2oc2ccccc23)cc1`: the result was inactive.

For `O=C(c1ccccc1F)N1CCN(c2cccc(C(F)(F)F)c2)CC1`, the compound was called inactive.

Take `COc1ccc(C(=O)Nc2ccccc2C(=O)NCCN2CCOCC2)cc1`: the compound was called inactive.

In the case of `COc1ccc(NC(=O)c2cc(=O)c3ccccc3o2)cn1`, the result was inactive.

Take `Cc1cc(C(=O)Nc2ccc3c(c2)OCCO3)co1`: the compound was called inactive.

Regarding `CCOC(=O)C(N)CSC1CC(=O)N(c2ccc(C(=O)OC)cc2)C1=O` (stereo not drawn), the call was inactive.

On to `O=C(NC1CCN(C(=O)N2c3ccccc3Sc3ccccc32)CC1)c1ccco1`, for which the outcome was inactive.

In the case of `Oc1ccc(F)cc1-c1cc(-c2ccc3c(c2)OCCO3)n[nH]1`, the compound was classed as inactive.

For the compound `CCc1c(-c2ccccc2)nc2nc(C)c(C)nn12`, the compound was classed as inactive.

Turning to `O=C1CCC(C(=O)OCc2c(Cl)cccc2Cl)N1` (stereo not drawn), the compound was called inactive.

Turning to `O=C(Nc1ccc(N2CCCCC2)cc1)c1ccc(F)cc1`, the result was inactive.

`Fc1ccc(-c2nc3n(n2)Cc2ccccc2-3)cc1`: the compound was classed as active.

For `COc1ccc(-c2nsc3c(N4CCN(C(=O)c5ccco5)CC4)ncnc23)cc1`, the call was inactive.

With `CN(C)c1cccc(C(=O)n2cc(C(=O)c3cc(F)ccc3O)cn2)c1`, the compound was classed as inactive.

For the compound `O=C(Nc1ccccc1)c1cc2ccccc2o1`, the result was inactive.

Consider `COc1cc(-c2nnc3n2N=C(c2ccccc2)CS3)cc(OC)c1OC`, for which the result was active.

Turning to `COc1ccc(NS(=O)(=O)c2ccc(N)c(C(=O)O)c2)cc1`, the compound was called inactive.

With `O=C(OCc1csc(-c2ccccc2)n1)c1cccs1`, the compound was called inactive.

As to `COc1ccc(-c2nc(C#N)c(N3CCOCC3)o2)cc1OC`, the result was inactive.

Turning to `O=C(c1ccc2nc(N3CCCCC3)sc2c1)N1CCN(Cc2ccc3c(c2)OCO3)CC1`, the result was inactive.

On to `Cc1c(C(=O)N2CCN(S(C)(=O)=O)CC2)oc2ccccc12`, for which the outcome was inactive.

Regarding `Cc1ccc(C2CC(c3ccco3)n3ncnc3N2)cc1` (stereo not drawn), the compound was classed as inactive.

Consider `O=C(Nc1ccccc1)c1ccc2c(c1)OCCO2`, for which the outcome was inactive.

With `O=C(CCC1CCCC1)Nc1ccc(OCC(=O)N2CCOCC2)cc1`, the compound was called inactive.

`CCCCCCn1c(N2CCN(c3ccccc3)CC2)nc2c1c(=O)n(C)c(=O)n2C`: the result was inactive.

In the case of `C=CCOc1cccc(C2C(C(=O)c3ccco3)=C(O)C(=O)N2CCN2CCOCC2)c1` (stereo not drawn), the outcome was inactive.

On to `O=C(NCCc1ccc(Cl)cc1)c1nnc(Cc2ccc(Cl)cc2)o1`, for which the call was inactive.

Consider `COc1ccc2nc(NC(=O)c3ccoc3C)sc2c1`, for which the call was inactive.

As to `N#CC1=C(N)Oc2cc3ccccc3cc2C1c1cccnc1` (stereo not drawn), the outcome was inactive.

Consider `CCOc1ccccc1Nc1nc(N)nc(CN(C)C2CCCCC2)n1`, for which the call was inactive.

`NC(=O)c1ccccc1-c1nc(-c2ccccc2)no1`: the compound was called inactive.

As for `CCOc1ccc(Br)cc1S(=O)(=O)Nc1ccccc1N1CCOCC1`, the call was inactive.

With `COc1ccc(CNC(=O)[C@H](C)[C@H]2C[C@]2(C)[C@H](NC(=O)OCc2ccccc2)c2ccccc2)cc1OC`, the result was inactive.

For `CN(C)S(=O)(=O)c1ccc(C(=O)OCC(=O)NC(=O)NCc2ccccc2)cc1`, the outcome was inactive.

For `CC(=O)N(c1ccc(Cl)cc1)c1c[nH]c2ccccc12`, the outcome was inactive.

With `COc1cccc(-n2nnnc2SCC(=O)Nc2cccc(C)n2)c1`, the outcome was inactive.

As to `Cc1ccc(S(=O)(=O)n2nc(-c3ccc(Cl)cc3)nc2NCc2ccco2)cc1`, the result was inactive.

Turning to `Cc1ccc(C)c(Cn2nnc3c(=O)[nH]c(C4CCN(C(=O)c5cccs5)CC4)nc32)c1`, the compound was classed as inactive.

On to `O=C(CNC(=O)C1CCCCC1)NCCCO`, for which the call was inactive.

Turning to `Cc1nc2cc(-c3cccc(F)c3)nn2c(C)c1CCC(=O)N1CCN(c2ccccn2)CC1`, the call was inactive.

Consider `O=C(CCC(=O)c1cccs1)NC(c1ccccc1)c1ccccc1`, for which the compound was classed as inactive.

As for `C=CCn1c(=O)c2ccccc2n2c(SCc3csc(-c4ccccc4)n3)nnc12`, the result was inactive.

As to `Nc1sc2c(c1C(=O)NC1CCS(=O)(=O)C1)CCCC2` (stereo not drawn), the outcome was inactive.

With `O=C(CCSCCc1ccccn1)Nc1ccc(Br)cn1`, the call was inactive.

Turning to `Cc1cc(N2CCOCC2)nc(SCC(=O)c2ccccc2)n1`, the call was inactive.

With `Cc1cc(N)n2ncc(-c3ccccc3)c2n1`, the call was inactive.

For `CC1=CCC(C(=O)O)C(C(=O)Nc2nc3ccc(S(C)(=O)=O)cc3s2)C1` (stereo not drawn), the compound was called inactive.

In the case of `Nc1ccc2nn(-c3cccc4ccccc34)nc2c1`, the compound was called inactive.

`COc1cc(C(=O)Nc2nc3ccccc3[nH]2)cc(OC)c1OC`: the outcome was inactive.

In the case of `Cc1cc(NC(=O)c2ccc3c(c2)OCO3)no1`, the result was inactive.

Consider `O=C(CSCc1c(Cl)cccc1Cl)Nc1nccs1`, for which the compound was called inactive.

In the case of `O=S(=O)(Nc1nnc(-c2ccccc2)s1)c1ccc(Cl)cc1`, the result was inactive.

In the case of `Cc1cc(C)nc(N2CCCC(C(=O)Nc3ccc4c(c3)OCCO4)C2)n1` (stereo not drawn), the outcome was inactive.

Take `Cc1ccc(C(=O)Nc2cccc(C(=O)O)c2)cc1S(=O)(=O)N1CCOCC1`: the compound was called inactive.

For the compound `COc1ccc(-n2ncc3c(NCc4ccco4)ncnc32)cc1`, the result was inactive.

Turning to `CCOC(=O)COc1cccc2c(=O)n(CC(=O)NCc3ccc4c(c3)OCO4)ccc12`, the compound was called inactive.

Take `O=C(NCCCc1ccccc1)c1cnc2n(c1=O)CCS2`: the result was inactive.

On to `Cc1ccc(-c2nc(-c3cccnc3)no2)cc1`, for which the outcome was inactive.
